Inconclusive results are not listed. The source made the active and inactive calls. Unless noted, the call rests on the fitted dose curve; in most records, active means well fitted curve in either direction with a large enough effect (not every such curve was filed as active); inconclusive means small, poorly fitted or top-dose-only effect, or another doubt; inactive means flat fitted curve, though single readings scatter.
Legend:
[1] = target: Lysosomal acid glucosylceramidase (Homo sapiens) (UniProt P04062); assay: Glucocerebrosidase-p2 (AID 348; in the data active means potency below about 10 µM; further: potency means the concentration at half of the fitted maximal effect); conditions: purified GBA, blue fluorogenic substrate, 40 min
Chain of Lysosomal acid glucosylceramidase (Homo sapiens) (P04062 whole entry, looked up): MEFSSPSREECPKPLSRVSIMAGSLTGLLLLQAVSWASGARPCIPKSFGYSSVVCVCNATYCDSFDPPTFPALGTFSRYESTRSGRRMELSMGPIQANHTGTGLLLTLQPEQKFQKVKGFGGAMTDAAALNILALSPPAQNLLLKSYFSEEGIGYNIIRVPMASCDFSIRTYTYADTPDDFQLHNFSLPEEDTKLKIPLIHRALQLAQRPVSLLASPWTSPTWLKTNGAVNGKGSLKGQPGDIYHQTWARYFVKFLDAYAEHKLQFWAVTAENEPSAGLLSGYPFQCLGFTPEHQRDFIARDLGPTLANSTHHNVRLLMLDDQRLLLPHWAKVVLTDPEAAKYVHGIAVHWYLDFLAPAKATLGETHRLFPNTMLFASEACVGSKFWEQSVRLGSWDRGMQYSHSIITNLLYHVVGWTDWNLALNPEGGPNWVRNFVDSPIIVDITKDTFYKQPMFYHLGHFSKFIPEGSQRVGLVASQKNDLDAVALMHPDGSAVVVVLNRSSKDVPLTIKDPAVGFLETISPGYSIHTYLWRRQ
Outline: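 Compounds titrated from 0.6 nM upwards against 0.2 nM enzyme in pH 5.9 citric acid/KH2PO4, taurocholate, tween-20; blue fluorogenic substrate 80 uM, 40 min room temperature, stopped and read Ex 365/Em 440 for AC50.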

[2] = AP1 Signaling Pathway (AID 357); conditions: ME-180 AP-1-bla reporter, EGF-induced, beta-lactamase ratio, 5 h; at 7.69 µM (top of the series) unless noted;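 further: ME-180 reporter cells stimulated with EGF at its EC50 level; on the % scale 0 is the no-effect control and ±100 the full control effect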
Outline: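 Cells are seeded overnight, exposed to compound titrations and an EC50 level of EGF for 5 hours at 37 °C, then loaded with CCF4 dye for 2.5 hours. Beta-lactamase activity under the AP-1 element is read as a blue/green ratio.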

[3] = target: Cytochrome P450 1A2 (Homo sapiens) (UniProt P05177); assay: p450-cyp1a2 (AID 410; calls by dose curve; further: potency means the concentration at half of the fitted maximal effect;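 on activity change, negative = inhibition: -100% = full effect of reference inhibitor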); conditions: recombinant CYP1A2, luciferin-ME demethylation, luminescence; series mostly up to 57 µM
Chain of Cytochrome P450 1A2 (Homo sapiens) (P05177 whole entry, looked up): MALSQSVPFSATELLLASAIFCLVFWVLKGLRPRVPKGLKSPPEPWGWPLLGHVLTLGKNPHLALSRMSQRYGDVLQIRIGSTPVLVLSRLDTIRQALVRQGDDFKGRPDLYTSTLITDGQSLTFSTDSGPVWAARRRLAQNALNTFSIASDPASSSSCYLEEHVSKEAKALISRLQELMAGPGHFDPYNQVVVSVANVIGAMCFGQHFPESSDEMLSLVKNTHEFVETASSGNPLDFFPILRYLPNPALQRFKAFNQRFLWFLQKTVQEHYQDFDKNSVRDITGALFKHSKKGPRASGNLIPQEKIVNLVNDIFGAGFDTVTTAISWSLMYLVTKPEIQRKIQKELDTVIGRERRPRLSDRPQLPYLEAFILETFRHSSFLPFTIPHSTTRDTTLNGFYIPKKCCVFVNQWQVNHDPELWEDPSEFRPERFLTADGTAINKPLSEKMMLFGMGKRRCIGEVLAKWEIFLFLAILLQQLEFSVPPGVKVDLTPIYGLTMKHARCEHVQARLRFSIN
Outline: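 Inhibition was calculated relative to 57 uM furafylline (full inhibition). The reaction used human CYP1A2 at 20nM with Luciferin-ME at its Km, 100uM, driven by an NADPH-regenerating system for 60 min at room temperature.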

[4] = NFAT Signaling Pathway (AID 444); conditions: Jurkat NFAT-bla M1, carbachol, beta-lactamase ratio, 5 h; at 7.69 µM (top of the series) unless noted;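 further: carbachol stimulus at about its EC50 of 1 µM final; on the % scale 0 is the no-effect control and ±100 the full control effect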
Outline: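 Jurkat cells with NFAT-driven β-lactamase reporter and co-expressed M1 receptor, stimulated with carbachol (final 1 uM, ~EC50), compound titration, 5 h at 37 °C. CCF4 loaded 1 h at RT; 460/530 nm ratio gave %activity and AC50.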

[5] = target: Glucocorticoid receptor (Homo sapiens) (UniProt P04150); assay: GR-EFC Redistribution (AID 451; calls by dose curve; further: potency means the concentration at half of the fitted maximal effect); conditions: CHO-K1 GR-EFC translocation, beta-gal luminescence, 2 h
Chain of Glucocorticoid receptor (Homo sapiens) (P04150 whole entry, looked up, the tested form may be a part): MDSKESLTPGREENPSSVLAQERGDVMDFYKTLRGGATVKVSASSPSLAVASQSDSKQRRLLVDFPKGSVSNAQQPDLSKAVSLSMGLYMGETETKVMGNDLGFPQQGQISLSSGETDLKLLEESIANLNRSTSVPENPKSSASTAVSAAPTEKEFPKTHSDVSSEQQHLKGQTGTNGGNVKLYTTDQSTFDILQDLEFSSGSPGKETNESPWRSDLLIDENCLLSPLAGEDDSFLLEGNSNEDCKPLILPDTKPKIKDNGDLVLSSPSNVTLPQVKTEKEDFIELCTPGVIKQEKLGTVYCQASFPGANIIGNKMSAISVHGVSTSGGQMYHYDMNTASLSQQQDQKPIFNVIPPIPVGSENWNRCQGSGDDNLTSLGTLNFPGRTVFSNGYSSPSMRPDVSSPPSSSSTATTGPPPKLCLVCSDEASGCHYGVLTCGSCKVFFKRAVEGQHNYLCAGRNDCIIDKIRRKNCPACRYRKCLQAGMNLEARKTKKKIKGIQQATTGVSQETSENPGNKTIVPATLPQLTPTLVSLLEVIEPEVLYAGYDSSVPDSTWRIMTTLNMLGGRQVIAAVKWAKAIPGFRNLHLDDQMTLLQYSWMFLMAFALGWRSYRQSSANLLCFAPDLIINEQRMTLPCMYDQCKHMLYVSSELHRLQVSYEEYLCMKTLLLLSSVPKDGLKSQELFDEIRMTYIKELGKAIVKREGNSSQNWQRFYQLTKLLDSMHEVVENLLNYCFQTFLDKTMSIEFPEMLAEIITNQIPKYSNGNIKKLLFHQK
Outline: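 CHO-K1 cells expressing nuclear EA and GR-ED fragments of b-gal; compounds titrated up to 46 uM final, 2 h at 37 C. GR nuclear translocation read as complemented b-gal luminescence after 1 h RT detection.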

[6] = target: Mitogen-activated protein kinase 10 (Mus musculus) (UniProt Q61831); assay: JNK3 AlphaScreen Assay (AID 530); conditions: JNK3 lysate, c-Jun phosphorylation; series mostly up to 57.1 µM;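 further: kinase came from lysate of stimulated human HepG2 cells; signal reports phosphorylation of biotinylated GST-cJun 1-79 at Ser73 with 10 µM ATP; on the % scale 0 is the no-effect control and ±100 the full control effect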
Outline: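 qHTS format: compounds tested as titrations against IL-1beta/TNF-alpha-activated HepG2 lysate JNK3 with biotin-GST-cJun substrate and 10 uM ATP at room temperature. Loss of anti-phospho-cJun AlphaScreen signal indicates inhibition.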

[7] = target: 3',5'-cyclic-AMP phosphodiesterase 4B (Homo sapiens) (UniProt Q07343); assay: qHTS Assay for Inhibitors of PDE-IV (AID 607; active means well fitted activation curve with a large enough effect in the main read-out, with a control signal flat, not every such curve was filed as active; further: % of control where 0% means no effect); conditions: HEK293 ACTOne CNG channel cells, membrane potential fluorescence; series mostly up to 22.9 µM
Chain of 3',5'-cyclic-AMP phosphodiesterase 4B (Homo sapiens) (Q07343 whole entry, looked up): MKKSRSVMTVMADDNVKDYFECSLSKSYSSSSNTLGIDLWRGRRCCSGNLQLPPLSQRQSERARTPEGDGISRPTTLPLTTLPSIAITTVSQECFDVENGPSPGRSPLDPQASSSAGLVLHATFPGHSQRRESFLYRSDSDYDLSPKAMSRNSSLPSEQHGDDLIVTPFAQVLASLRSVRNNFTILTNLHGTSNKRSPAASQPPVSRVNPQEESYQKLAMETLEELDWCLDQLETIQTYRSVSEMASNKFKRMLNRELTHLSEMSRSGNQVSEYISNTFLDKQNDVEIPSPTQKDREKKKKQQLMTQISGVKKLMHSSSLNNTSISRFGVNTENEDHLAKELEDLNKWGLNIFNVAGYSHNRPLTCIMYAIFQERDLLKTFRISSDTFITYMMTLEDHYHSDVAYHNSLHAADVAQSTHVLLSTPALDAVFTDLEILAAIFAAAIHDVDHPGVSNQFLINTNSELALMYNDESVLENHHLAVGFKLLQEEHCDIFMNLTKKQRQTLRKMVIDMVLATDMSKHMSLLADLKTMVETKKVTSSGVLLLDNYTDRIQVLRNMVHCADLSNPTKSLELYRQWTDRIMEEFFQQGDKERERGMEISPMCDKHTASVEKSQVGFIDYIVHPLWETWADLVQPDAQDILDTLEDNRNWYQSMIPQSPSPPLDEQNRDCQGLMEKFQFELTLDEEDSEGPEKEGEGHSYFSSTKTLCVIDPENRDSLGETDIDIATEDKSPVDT
Outline: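 ACTOne HEK293 cells carry a modified cAMP-gated CNG channel and express endogenous PDE4; plated 1000 cells/well, compounds up to 22.9 uM final. Membrane-potential dye fluorescence (ex 535/em 590) was read; parental cells received 10 uM forskolin + 100 uM RO 20-1724.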

[8] = target: Cytochrome P450 3A4 (Homo sapiens) (UniProt P08684); assay: qHTS Assay for Inhibitors and Substrates of Cytochrome P450 3A4 (AID 884; active means well fitted curve in the direction sought with a large enough effect; an effect the other way counts as inactive or inconclusive; further: nearly all actives have a fitted effect of over 50% in size; further: potency means the concentration at half of the fitted maximal effect); conditions: recombinant CYP3A4, Luciferin-PPXE luminescence; series mostly up to 57.1 µM
Chain of Cytochrome P450 3A4 (Homo sapiens) (P08684 whole entry, looked up): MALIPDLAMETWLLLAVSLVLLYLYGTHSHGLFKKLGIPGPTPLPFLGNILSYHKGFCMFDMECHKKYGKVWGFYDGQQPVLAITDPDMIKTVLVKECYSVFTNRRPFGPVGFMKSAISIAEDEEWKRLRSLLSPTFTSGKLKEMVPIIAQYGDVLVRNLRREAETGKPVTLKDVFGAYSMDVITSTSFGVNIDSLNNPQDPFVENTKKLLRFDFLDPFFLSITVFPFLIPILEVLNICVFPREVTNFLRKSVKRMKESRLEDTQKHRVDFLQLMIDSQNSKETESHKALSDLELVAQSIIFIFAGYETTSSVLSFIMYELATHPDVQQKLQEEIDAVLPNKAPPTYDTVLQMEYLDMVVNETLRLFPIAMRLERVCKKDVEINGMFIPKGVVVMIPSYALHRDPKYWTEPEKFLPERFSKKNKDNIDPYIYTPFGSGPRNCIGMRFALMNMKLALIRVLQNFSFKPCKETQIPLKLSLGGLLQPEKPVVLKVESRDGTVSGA
Outline: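 20 nM human CYP3A4 with 25 uM Luciferin-PPXE (at KM) in 200 mM KPO4, preincubated 10 min with compound; NADPH regeneration started a 60 min RT reaction. Luciferin detected by luminescence, normalized to 57 uM ketoconazole as full inhibition.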

[9] = target: Cytochrome P450 3A4 (Homo sapiens) (UniProt P08684); assay: qHTS Assay for Activators of Cytochrome P450 3A4 (AID 885; active means well fitted curve in the direction sought with a large enough effect; an effect the other way counts as inactive or inconclusive; further: nearly all actives have a fitted effect of over 65% in size; further: potency means the concentration at half of the fitted maximal effect); conditions: recombinant CYP3A4, Luciferin-PPXE luminescence, 60 min; series mostly up to 57.1 µM
Outline: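 20nM CYP3A4 + 25uM Luciferin-PPXE (=KM), 200mM KPO4; cpd 10 min RT; NADPH regen, 60 min RT; stop w/ detection buffer, 20 min; luminescence. Normalized to 57 uM ketoconazole.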

[10] = qHTS Assay for Lipid Storage Modulators (AID 1519; calls by dose curve); conditions: Drosophila S3 cells, BODIPY lipid droplet/cell ratio, laser cytometry, cells loaded with oleic acid; for activity change, negative = inhibition: at 57.5 µM (top of the series)
Outline: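 Cells seeded at 5,000 per well were treated with compounds over a concentration series and loaded with oleic acid (400 uM, as added). Lipid droplet fluorescence (488 nm excitation, 500-530 nm channel) was read by laser-scanning cytometry and normalized to 20 uM Triacsin C.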

[11] = Primary qHTS for small molecule stabilizers of the endoplasmic reticulum resident proteome: Secreted ER Calcium Modulated Protein (SERCaMP) assay (AID 1508630; active means well fitted curve in the direction sought with a large enough effect; an effect the other way counts as inactive or inconclusive; further: on the % scale 0 is the no-effect control and ±100 the full control effect); conditions: SH-SY5Y GLuc-SERCaMP (Gaussia luciferase released on ER calcium loss) secretion, thapsigargin, luminescence; series mostly up to 38.4 µM
Outline: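 GLuc-SERCaMP-expressing SH-SY5Y cells, pretreated 16 h with compound, are challenged with thapsigargin to empty ER calcium stores; after 4 h, coelenterazine is added directly to the medium and luminescence is imaged.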

[12] = Stat Signaling Pathway (AID 446); conditions: ME-180 SIE beta-lactamase reporter, IL-6 stimulated, 5 h; at 7.69 µM (top of the series) unless noted
Outline: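 ME-180 SIE-bla cells; overnight plating; cpd + IL-6 40 pM, 5 h, 37 C; LiveBLAzer 2.5 h RT; 460/530 nm emission ratio. Normalized to 300 pM IL-6 and 125 nM JAK inhibitor controls.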

[13] = target: Cytochrome P450 2D6 (Homo sapiens) (UniProt P10635); assay: qHTS Assay for Inhibitors and Substrates of Cytochrome P450 2D6 (AID 891; active means well fitted curve in the direction sought with a large enough effect; an effect the other way counts as inactive or inconclusive; further: potency means the concentration at half of the fitted maximal effect; nearly all actives have a fitted effect of over 60% in size); conditions: recombinant CYP2D6, luciferin-ME EGE luminescence; series mostly up to 57.1 µM
Chain of Cytochrome P450 2D6 (Homo sapiens) (P10635 whole entry, looked up): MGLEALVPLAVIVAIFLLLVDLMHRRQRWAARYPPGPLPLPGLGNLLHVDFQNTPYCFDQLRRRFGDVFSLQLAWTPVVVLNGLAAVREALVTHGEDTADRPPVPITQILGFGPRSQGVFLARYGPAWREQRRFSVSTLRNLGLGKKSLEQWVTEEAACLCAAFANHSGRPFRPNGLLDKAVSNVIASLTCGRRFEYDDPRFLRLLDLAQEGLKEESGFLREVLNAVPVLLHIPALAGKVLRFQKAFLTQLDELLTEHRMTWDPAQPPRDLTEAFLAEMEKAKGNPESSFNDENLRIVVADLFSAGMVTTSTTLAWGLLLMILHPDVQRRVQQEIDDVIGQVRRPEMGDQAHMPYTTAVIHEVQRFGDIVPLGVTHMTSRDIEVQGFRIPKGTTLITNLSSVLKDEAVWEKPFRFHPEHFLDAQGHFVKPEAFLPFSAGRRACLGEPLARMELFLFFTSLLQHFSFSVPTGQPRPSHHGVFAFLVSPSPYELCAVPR
Outline: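 Human CYP2D6 (5 nM) with 30 uM Luciferin-ME EGE (at Km) in 100 mM KPO4, compound preincubated 10 min, then NADPH regeneration system for 60 min at room temperature. Luciferin read by luminescence; normalized to 1.43 uM quinidine.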

[14] = target: Cytochrome P450 2C19 (Homo sapiens) (UniProt P33261); assay: qHTS Assay for Inhibitors and Substrates of Cytochrome P450 2C19 (AID 899; active means well fitted curve in the direction sought with a large enough effect; an effect the other way counts as inactive or inconclusive; further: potency means the concentration at half of the fitted maximal effect; nearly all actives have a fitted effect of over 60% in size); conditions: recombinant CYP2C19, luciferin-H EGE luminescence; series mostly up to 57.1 µM
Chain of Cytochrome P450 2C19 (Homo sapiens) (P33261 whole entry, looked up): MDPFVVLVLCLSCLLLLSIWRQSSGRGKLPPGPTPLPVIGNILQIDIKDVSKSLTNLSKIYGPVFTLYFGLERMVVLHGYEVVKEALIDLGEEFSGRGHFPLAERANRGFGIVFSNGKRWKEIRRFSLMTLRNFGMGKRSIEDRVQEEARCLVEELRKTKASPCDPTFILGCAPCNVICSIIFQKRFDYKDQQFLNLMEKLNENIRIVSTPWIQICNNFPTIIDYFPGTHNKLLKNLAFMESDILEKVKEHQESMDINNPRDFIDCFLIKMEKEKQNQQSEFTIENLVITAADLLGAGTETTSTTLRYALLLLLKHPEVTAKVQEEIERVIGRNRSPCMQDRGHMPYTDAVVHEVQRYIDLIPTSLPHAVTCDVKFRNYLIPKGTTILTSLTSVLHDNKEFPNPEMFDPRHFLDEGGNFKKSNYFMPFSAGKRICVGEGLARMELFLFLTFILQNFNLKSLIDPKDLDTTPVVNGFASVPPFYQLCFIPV
Outline: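 5 nM human CYP2C19 with 10uM Luciferin-H EGE (at KM) in 50mM KPO4, compound preincubated 10 min at 37C, then NADPH regeneration for 60 min at 37C. Luciferin read by luminescence after detection reagent; normalized to 57uM ketoconazole as full inhibition.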

[15] = measured here: cell count channel max response
[16] = measured here: lipid channel max response

| SMILES | Potency [1] | activity change, negative = inhibition [2] | Potency [3] | activity change, negative = inhibition [4] | Potency [5] | outcome [6] | Potency [7] | Potency [8] | Potency [9] | activity change, negative = inhibition [10] | max response [10, 15] | max response [10, 16] | Potency [11] | activity, negative = inhibition [12] | Potency [13] | Potency [14] |
| --- | --- | --- | --- | --- | --- | --- | --- | --- | --- | --- | --- | --- | --- | --- | --- | --- |
| O=C(c1cc(C(F)(F)F)cc(C(F)(F)F)c1)N1CCC2(CC1)CN(c1ccccc1)C2 | > 11.4 µM (inactive) | 29.9% (inactive) | inactive | -25.4% (inactive) | > 46 µM (inactive) | inactive | inactive | inactive | 3.98 µM (active) | -8.64% (inactive) | 5.35% | -1.3% | inactive | – | – | – |
| O=C(c1cnccn1)N1CCC[C@@]2(CCN(Cc3cc(C(F)(F)F)cc(C(F)(F)F)c3)C2)C1 | > 11.4 µM (inactive) | -16.9% (inactive) | inactive | 16.8% (inactive) | – | inactive | inactive | 7.94 µM (active) | inactive | 4.01% (inactive) | 14.7% | 20.7% | inactive | 2.8% (inactive) | 3.16 µM (active) | – |
| CS(=O)(=O)N1CCC2(CC1)CN(c1ccncc1)C2 | > 11.4 µM (inactive) | -2.13% (inactive) | inactive | -17.7% (inactive) | – | inactive | inactive | – | – | 4.12% (inactive) | -19.4% | -21.8% | inactive | -0.0709% (inactive) | – | – |
| Cn1cccc1C(=O)N1CCC[C@@]2(CCN(c3ccccc3)C2)C1 | > 11.4 µM (inactive) | -3.25% (inactive) | 12.6 µM (active) | -15.1% (inactive) | > 46 µM (inactive) | – | inactive | – | inactive | -1.47% (inactive) | 15.8% | 17.2% | inactive | -10.8% (inactive) | – | 5.01 µM (active) |
| COCC(=O)N1CCC2(CC1)CN(Cc1ccc(C#N)cc1)C2 | > 11.4 µM (inactive) | 3.59% (inactive) | inactive | -16.7% (inactive) | > 46 µM (inactive) | inactive | inactive | – | – | -4.37% (inactive) | 8.42% | 5.18% | inactive | – | – | – |
| c1ccc(-c2cccc(N3CC[C@@]4(CCCNC4)C3)c2)cc1 | > 11.4 µM (inactive) | 1.23% (inactive) | 12.6 µM (active) | 6.24% (inactive) | > 46 µM (inactive) | – | inactive | – | inactive | 1.77% (inactive) | -28.1% | -22.7% | inactive | -6.03% (inactive) | – | – |

Reference: PubChem BioAssay (NCATS)
